Results: PubChem BioAssay (NCATS)
Records with an inconclusive call do not appear. Activity calls are given as the source filed them. Calls come from the whole dose curve; as a rule, active = well fitted curve in the direction sought with a large enough effect; inconclusive = small, poorly fitted or top-dose-only effect, or another doubt; inactive = no such curve, though single readings can be large; an effect the other way counts as inactive or inconclusive.

How the values were obtained:
[1] = molecular target: Rap guanine nucleotide exchange factor 3 (Homo sapiens) (UniProt O95398); assay: Confirmatory qHTS for antagonist of cAMP-regulated guanine nucleotide exchange factor 3 (EPAC1) (AID 1645880); note: nearly all actives have a fitted effect of over 55% in size; note: potency is the fitted concentration of half-maximal effect
Method in brief: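 Nucleotide exchange uses 100 nM EPAC1, 250 nM RAP1B-BODIPY-GDP and 50 uM GDP, with compounds in a concentration-titration series. After 5 min at room temperature, fluorescence (480 nm ex/540 nm em) is read every 5 min for 30 min. Data are normalized to control ATA and DMSO.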

[2] = molecular target: Rap guanine nucleotide exchange factor 3 (Homo sapiens) (UniProt O95398); assay: Confirmatory qHTS for agonist of cAMP-regulated guanine nucleotide exchange factor 3 (EPAC1) (AID 1645881); note: nearly all actives have a fitted effect of over 75% in size; note: potency is the fitted concentration of half-maximal effect;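 for activation: EPAC1 catalysed release of BODIPY-GDP from Rap1B seen as fluorescence loss; 100% = effect of cAMP agonist control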
[3] = molecular target: Rap guanine nucleotide exchange factor 4 (Homo sapiens) (UniProt Q8WZA2); assay: Confirmatory qHTS for agonist of cAMP-regulated guanine nucleotide exchange factor 4 (EPAC2) (AID 1645884);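 note: nucleotide exchange releases bodipy-GDP from Rap1 and this lowers its fluorescence; nearly all actives have a fitted effect of over 65% in size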; note: potency is the fitted concentration of half-maximal effect; for activation: % is set by controls: 0 for no effect and ±100 for the full control effect
[4] = molecular target: Rap guanine nucleotide exchange factor 4 (Homo sapiens) (UniProt Q8WZA2); assay: Confirmatory qHTS for antagonist of cAMP-regulated guanine nucleotide exchange factor 4 (EPAC2) (AID 1645885); note: nearly all actives have a fitted effect of over 25% in size; note: potency is the fitted concentration of half-maximal effect; for activity change, negative = inhibition: % is set by controls: 0 for no effect and ±100 for the full control effect
[5] = molecular target: Rap guanine nucleotide exchange factor 3 (Homo sapiens) (UniProt O95398); assay: Counterscreen qHTS for antagonist of cAMP-regulated guanine nucleotide exchange factor 3 (EPAC1) (AID 1645888);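 note: fluorescence loss as bound BODIPY-GDP is released from Rap1B; % of control where 0% means no effect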
Method in brief: (§1)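 Measured: fluorescence of BODIPY-GDP bound to Rap1B, which falls as exchange proceeds. Conditions include 50 uM competing GDP, 5 and 30 min reads, and a later cAMP challenge for antagonist detection.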

[6] = molecular target: Rap guanine nucleotide exchange factor 3 (Homo sapiens) (UniProt O95398); assay: Counterscreen qHTS for agonist of cAMP-regulated guanine nucleotide exchange factor 3 (EPAC1) (AID 1645889); note: nearly all actives have a fitted effect of over 40% in size; note: potency is the fitted concentration of half-maximal effect; for activation: % of control where 0% means no effect
Method in brief: as §1

Chain of Rap guanine nucleotide exchange factor 4 (Homo sapiens) (Q8WZA2 whole entry, looked up): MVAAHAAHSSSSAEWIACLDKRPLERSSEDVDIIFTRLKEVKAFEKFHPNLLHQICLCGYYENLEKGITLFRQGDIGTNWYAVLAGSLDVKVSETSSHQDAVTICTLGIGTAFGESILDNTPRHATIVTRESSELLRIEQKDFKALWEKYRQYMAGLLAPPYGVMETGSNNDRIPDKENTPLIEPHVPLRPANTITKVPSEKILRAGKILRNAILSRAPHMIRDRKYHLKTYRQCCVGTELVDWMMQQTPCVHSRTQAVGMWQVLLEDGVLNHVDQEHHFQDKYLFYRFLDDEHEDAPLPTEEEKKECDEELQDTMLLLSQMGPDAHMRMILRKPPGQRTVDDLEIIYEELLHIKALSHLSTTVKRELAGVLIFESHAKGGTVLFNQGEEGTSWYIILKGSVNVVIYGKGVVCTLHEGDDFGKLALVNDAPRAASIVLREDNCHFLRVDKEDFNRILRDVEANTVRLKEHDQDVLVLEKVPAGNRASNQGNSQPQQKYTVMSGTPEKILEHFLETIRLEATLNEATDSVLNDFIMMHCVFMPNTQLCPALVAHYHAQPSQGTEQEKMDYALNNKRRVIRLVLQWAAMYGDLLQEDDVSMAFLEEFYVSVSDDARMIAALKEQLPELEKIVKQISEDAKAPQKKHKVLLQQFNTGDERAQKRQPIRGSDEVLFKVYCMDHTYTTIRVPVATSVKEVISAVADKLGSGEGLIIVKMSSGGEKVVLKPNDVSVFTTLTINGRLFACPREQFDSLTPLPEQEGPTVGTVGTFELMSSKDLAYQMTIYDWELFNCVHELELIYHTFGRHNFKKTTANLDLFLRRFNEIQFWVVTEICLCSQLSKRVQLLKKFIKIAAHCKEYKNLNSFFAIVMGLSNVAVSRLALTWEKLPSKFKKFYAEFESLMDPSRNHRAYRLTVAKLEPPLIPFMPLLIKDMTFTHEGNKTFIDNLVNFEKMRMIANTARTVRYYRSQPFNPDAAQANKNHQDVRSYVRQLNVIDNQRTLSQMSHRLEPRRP
Chain of Rap guanine nucleotide exchange factor 3 (Homo sapiens) (O95398 whole entry, looked up): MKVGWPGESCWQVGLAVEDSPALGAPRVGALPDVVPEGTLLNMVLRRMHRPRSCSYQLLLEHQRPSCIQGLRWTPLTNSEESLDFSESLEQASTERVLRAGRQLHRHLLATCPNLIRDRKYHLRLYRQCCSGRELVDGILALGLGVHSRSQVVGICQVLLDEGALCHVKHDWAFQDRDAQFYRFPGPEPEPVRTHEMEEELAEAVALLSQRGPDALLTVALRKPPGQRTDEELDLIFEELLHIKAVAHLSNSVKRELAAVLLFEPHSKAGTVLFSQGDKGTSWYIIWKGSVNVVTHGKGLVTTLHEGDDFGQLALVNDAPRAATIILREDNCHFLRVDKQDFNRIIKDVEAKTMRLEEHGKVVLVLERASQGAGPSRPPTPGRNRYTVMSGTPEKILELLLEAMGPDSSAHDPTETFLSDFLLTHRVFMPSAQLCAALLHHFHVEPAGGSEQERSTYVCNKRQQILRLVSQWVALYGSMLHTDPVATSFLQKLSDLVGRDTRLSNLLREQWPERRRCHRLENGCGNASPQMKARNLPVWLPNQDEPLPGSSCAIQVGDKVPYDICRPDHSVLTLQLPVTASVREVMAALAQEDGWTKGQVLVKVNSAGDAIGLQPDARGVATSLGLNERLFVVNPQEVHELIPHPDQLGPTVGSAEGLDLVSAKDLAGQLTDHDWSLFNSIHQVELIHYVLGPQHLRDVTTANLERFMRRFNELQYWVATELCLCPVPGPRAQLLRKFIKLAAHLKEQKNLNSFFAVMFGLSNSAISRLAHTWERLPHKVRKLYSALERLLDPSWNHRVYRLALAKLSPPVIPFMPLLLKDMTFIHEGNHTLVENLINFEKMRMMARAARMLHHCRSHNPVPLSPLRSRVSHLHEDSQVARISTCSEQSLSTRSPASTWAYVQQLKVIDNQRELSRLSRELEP

COc1ccc(S(=O)(=O)CC(=O)c2cc3cc(Br)ccc3oc2=O)cc1
inactive: Potency [2] | activation [3] -4.99% [at 17.1 µM, percent relative to cAMP agonist control] | Potency [4] | activity change, negative = inhibition [5] -4.76% [at 30.8 µM] | activation [6] 7.34% [at 30.8 µM]
active: Potency [1] 50.1 µM

Cc1ccc(S(=O)(=O)/N=C2/NC(=O)/C(=C\c3cc(Br)cc(Br)c3O)S2)cc1
active: Potency [1] 16.9 µM
inactive: Potency [2] | Potency [3] | Potency [4] | Potency [5] | Potency [6]

CC(C)N(Cc1cn(C)nc1-c1cccc(Cl)c1)Cc1nccn1C
inactive: Potency [1] | Potency [2] | activation [3] 1.24% [at 17.1 µM, percent relative to cAMP agonist control] | Potency [4] | activity change, negative = inhibition [5] -5.68% [at 30.8 µM] | activation [6] 15% [at 30.8 µM]

CCS(=O)(=O)N1CCCC(C(=O)NCCCN(C)Cc2ccccc2)C1 (stereo not drawn)
inactive: Potency [1] | Potency [2] | Potency [3] | Potency [4] | Potency [5] | Potency [6]

COc1ccc(CNc2cccnc2)c(OC)c1OC
inactive: Potency [1] | Potency [2] | activation [3] -6.76% [at 17.1 µM, percent relative to cAMP agonist control] | Potency [4] | activity change, negative = inhibition [5] -16% [at 30.8 µM] | activation [6] 15.5% [at 30.8 µM]

CCOc1ccc(Oc2ccccc2NC(=O)CN2C(=O)NC3(CCCC3)C2=O)cc1
inactive: Potency [1] | Potency [2] | activation [3] -25.9% [at 17.1 µM, percent relative to cAMP agonist control] | Potency [4] | activity change, negative = inhibition [5] -5.88% [at 30.8 µM] | activation [6] 10.7% [at 30.8 µM]

CN1CCC/C1=C/C=C1\SC(=S)NC1=O
inactive: Potency [1] | Potency [4] | Potency [5]
active: Potency [2] 89.1 µM | Potency [3] 100 µM | Potency [6] 39.8 µM

Cc1ccc2nc(-c3ccccc3)cc(C(=O)N3CC(C)OC(C)C3)c2c1 (stereo not drawn)
inactive: Potency [1] | Potency [2] | Potency [3] | Potency [4] | Potency [5] | Potency [6]

Cc1ccc2nc(-c3ccc(NC(=O)c4ccco4)cc3)[nH]c2c1
inactive: Potency [1] | Potency [2] | activation [3] 7.16% [at 17.1 µM, percent relative to cAMP agonist control] | Potency [4] | activity change, negative = inhibition [5] -13% [at 30.8 µM] | activation [6] 29.2% [at 30.8 µM]

Cc1ccc(-c2csc(NS(=O)(=O)c3cccc(F)c3)n2)o1
inactive: Potency [2] | activation [3] -0.922% [at 17.1 µM, percent relative to cAMP agonist control] | Potency [4] | activity change, negative = inhibition [5] -6.02% [at 30.8 µM] | activation [6] 14.9% [at 30.8 µM]
active: Potency [1] 14.1 µM

CCOC(=O)c1sc(NC(=O)c2ccncc2)nc1C
inactive: Potency [1] | Potency [2] | Potency [3] | Potency [4] | Potency [5] | Potency [6]

Cc1ccc(-c2csc(NC(=O)/C=C/c3ccco3)c2C(=O)O)cc1
inactive: Potency [2] | activation [3] 5.44% [at 17.1 µM, percent relative to cAMP agonist control] | Potency [4] | activity change, negative = inhibition [5] -12.5% [at 30.8 µM] | activation [6] 18.5% [at 30.8 µM]
active: Potency [1] 25.1 µM

Cc1cc2ccccn2c1C(=O)c1ccc(C#N)cc1
inactive: Potency [1] | Potency [2] | Potency [3] | Potency [4] | Potency [5] | Potency [6]

CSCCC(NS(=O)(=O)c1ccc2c(c1)oc(=O)n2C)C(=O)NC1CCCc2ccccc21 (stereo not drawn)
inactive: Potency [1] | Potency [2] | Potency [3] | Potency [4] | Potency [5] | Potency [6]

O=C(O)c1ccccc1NS(=O)(=O)c1ccc(N/N=C/c2ccc(O)c(O)c2)c([N+](=O)[O-])c1
inactive: Potency [2] | activation [3] -3.03% [at 17.1 µM, percent relative to cAMP agonist control] | Potency [4] | activity change, negative = inhibition [5] -1.88% [at 30.8 µM] | activation [6] 24.6% [at 30.8 µM]
active: Potency [1] 8.91 µM

Cc1ccc(C(=O)Nc2sc(C)c(C)c2C(=O)c2ccccc2)cc1
inactive: Potency [1] | Potency [2] | activation [3] 4.34% [at 17.1 µM, percent relative to cAMP agonist control] | Potency [4] | activity change, negative = inhibition [5] -1.59% [at 30.8 µM] | activation [6] -4.34% [at 30.8 µM]

NS(=O)(=O)c1ccc(-c2cccc(/C=C3\SC(=O)NC3=O)c2)cc1
active: Potency [1] 33.8 µM
inactive: Potency [2] | Potency [3] | Potency [4] | Potency [5] | Potency [6]

CCCCCC1CCC(c2ccc(C(N)=O)cc2)CC1 (stereo not drawn)
inactive: Potency [1] | Potency [2] | Potency [3] | Potency [4] | Potency [5] | Potency [6]

O=C(COC(=O)c1ccc(O)cc1O)Nc1nnc(-c2ccccc2)o1
inactive: Potency [1] | Potency [2] | Potency [3] | Potency [5] | Potency [6]
active: Potency [4] 84.9 µM

CCOC(=O)c1c(NC(=O)c2ccc(S(=O)(=O)N3CCC(C)CC3)cc2)sc2c1CCN(C(C)C)C2
active: Potency [2] 89.1 µM | Potency [3] 31.6 µM | Potency [6] 44.7 µM
inactive: Potency [1] | outcome [4] inactive [at 12.7 µM] | Potency [5]

OCC[n+]1ccc(/C=C/c2c[nH]c3ccccc23)cc1
active: Potency [2] 56.2 µM | Potency [3] 100 µM | Potency [6] 56.2 µM
inactive: Potency [1] | Potency [4] | Potency [5]

CN(C)c1ccc(C(O)c2cc3ccccc3s2)cc1 (stereo not drawn)
inactive: Potency [1] | Potency [2] | Potency [3] | Potency [4] | Potency [5] | Potency [6]

COC(=O)c1c(SC)nc2ccccc2c1OCc1cc(C)ccc1C
inactive: Potency [1] | Potency [2] | Potency [3] | Potency [4] | Potency [5] | Potency [6]

CC(C)Sc1nc2sccc2c(=O)n1-c1ccccc1
inactive: Potency [1] | Potency [2] | Potency [3] | Potency [5] | Potency [6]
active: Potency [4] 42.6 µM

N=C1/C(=C\c2ccc(OC(=O)c3ccccc3Cl)cc2)C(=O)N=C2SC(N3CCOCC3)=NN12
active: Potency [1] 19 µM
inactive: Potency [2] | Potency [3] | Potency [4] | Potency [5] | Potency [6]

CCN(CC(=O)Nc1ccccc1C(F)(F)F)C(=O)CCOc1ccccc1C
inactive: Potency [1] | Potency [2] | activation [3] -3.64% [at 17.1 µM, percent relative to cAMP agonist control] | Potency [4] | activity change, negative = inhibition [5] -14% [at 30.8 µM] | activation [6] 1.11% [at 30.8 µM]

CC1CCCCN1C(=O)COC(=O)c1cc([N+](=O)[O-])ccc1N1CCOCC1 (stereo not drawn)
inactive: Potency [1] | Potency [2] | Potency [3] | Potency [4] | Potency [5] | Potency [6]

O=C(Nc1sc(-c2ccccc2)cc1C(=O)O)c1ccccc1
inactive: Potency [2] | Potency [3] | Potency [4] | Potency [5] | Potency [6]
active: Potency [1] 75.7 µM

C=CCNC(=O)C1CC1(c1cccc(C)c1)c1cccc(C)c1 (stereo not drawn)
inactive: Potency [1] | Potency [2] | Potency [3] | Potency [4] | Potency [5] | Potency [6]

O=C(O)c1cc(S(=O)(=O)Nc2cc(Cl)ccc2Oc2ccccc2)ccc1O
active: Potency [1] 26.9 µM
inactive: Potency [2] | Potency [3] | Potency [4] | Potency [5] | Potency [6]

CN(C(=O)COC(=O)/C=C/c1ccc2c(c1)OCO2)c1c(N)n(Cc2ccccc2)c(=O)[nH]c1=O
inactive: Potency [1] | Potency [2] | Potency [3] | Potency [4] | Potency [5] | Potency [6]

NS(=O)(=O)c1ccc(NC(=O)Cc2c(F)cccc2Cl)cc1
inactive: Potency [1] | Potency [2] | Potency [3] | Potency [4] | Potency [5] | Potency [6]

CCCCC(Sc1nc2cc3c(cc2c(=O)n1CCCC(=O)NCc1ccc2c(c1)OCO2)OCO3)C(=O)OCC (stereo not drawn)
inactive: Potency [1] | Potency [2] | Potency [3] | outcome [4] inactive [at 12.7 µM] | Potency [5] | Potency [6]
